Screening data from PubChem.
DRD3 antagonist: antagonists of human D3 dopamine receptor. P35462. D3R cells, DiscoveRx beta-arrestin luminescence, antagonist mode; stronger effect = lower value. max response, negative = inhibition, %. actives 2.5% (n = 360,000); in the data active = max response below about -50%; inconclusive = no clear call, values can overlap the other calls; also: % is scaled to controls: 0 for no effect and ±100 for the full control effect
Target sequence (P35462 whole entry, looked up): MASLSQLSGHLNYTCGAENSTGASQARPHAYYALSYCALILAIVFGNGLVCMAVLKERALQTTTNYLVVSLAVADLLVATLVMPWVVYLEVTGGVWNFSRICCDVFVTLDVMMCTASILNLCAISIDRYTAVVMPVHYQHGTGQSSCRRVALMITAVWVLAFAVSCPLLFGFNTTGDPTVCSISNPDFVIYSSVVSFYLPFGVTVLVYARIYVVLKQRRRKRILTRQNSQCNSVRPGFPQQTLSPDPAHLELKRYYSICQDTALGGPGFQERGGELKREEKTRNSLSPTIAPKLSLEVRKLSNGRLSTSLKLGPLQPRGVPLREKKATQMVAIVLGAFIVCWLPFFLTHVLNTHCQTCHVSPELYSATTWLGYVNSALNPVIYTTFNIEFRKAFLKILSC
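Cells plated overnight at 1500 cells/well, then exposed to library compounds with dopamine controls for 90 minutes at 37 degrees C. DiscoveRx reagent added for 30–60 minutes at room temperature; luminescence read, quantitative HTS format.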
TGFb inhibitor: inhibitors of TGF-b signaling; HepG2 CAGA-GFP TGF-b/SMAD3 reporter, GFP fluorescence, 18 h; TGF-beta stimulated, 500 pg/mL final; Potency, µM (highest dose often 46.1 µM), for the others: at the top dose activity, negative = inhibition, most hits filed as inhibitors; actives 1.2% (n = 410,000); also: potency is read from the fitted curve at half-maximal effect; % is scaled to controls: 0 for no effect and ±100 for the full control effect; nearly all actives have a fitted effect of over 65% in size
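Smad-responsive CAGA-GFP expression was quantified in HEPG2 cells exposed to compounds and 500 pg/mL final TGF-beta for 18 h at 37 degrees C; unstimulated wells defined full inhibition.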
ATXN viability: cell viability loss in ATXN counter-screen; S2 cells (HEK-293 line with an ATXN2-luciferase reporter) viability, CellTiter-Fluor protease fluorescence, 24 h; Potency, µM (top dose mostly 56.7 µM), most hits filed as cytotoxic; actives 0.49% (n = 400,000); AID 651635; also: potency is read from the fitted curve at half-maximal effect; nearly all actives have a fitted effect of over 40% in size
DRD3 agonist: agonists of human D3 dopamine receptor; P35462; D3R DiscoveRx beta-arrestin cells, luminescence, 90 min; max activation, %; actives 0.58% (n = 410,000); AID 652048; in the data active = max activation above about 30%; also: 0% is about no effect
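Agonist mode: compounds and dopamine controls were applied to plated cells for 90 min at 37 degrees C after an overnight attachment at 1500 cells/well. Luminescent read-out followed 30 - 60 minutes at room temperature with DiscoveRx detection reagent.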
HepG2 tox: kills HepG2 cells in TGF-b inhibitor counter-screen. AID 588856. actives 0.76% (n = 410,000). Potency, µM (top dose mostly 46.1 µM), inactives show at the highest dose activity change, negative = cytotoxicity, most hits filed as cytotoxic. HepG2 CAGA-GFP viability, ATP luminescence, 18 h; also: potency is read from the fitted curve at half-maximal effect
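CellTiter-Glo luminescence gave cytotoxicity after 18 hours at 37 degrees C. The cells were HepG2 CAGA-GFP in 1% FBS DMEM, stimulated with 500 pg/mL TGF-beta after compound addition. %Activity was normalised to no-cell wells (complete cell-killing) and DMSO (no toxicity), and curves were fitted and classified.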
ATXN2 expr inh: ATXN2 expression inhibition; HEK-293 ATXN2-luciferase reporter, luminescence, 24 h; Potency, µM (top dose mostly 57 µM), without a hit: at the highest dose activity change, negative = inhibition, hits mostly inhibitors; actives 0.72% (n = 360,000); also: potency is read from the fitted curve at half-maximal effect; % is scaled to controls: 0 for no effect and ±100 for the full control effect; nearly all actives have a fitted effect of over 55% in size
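ATXN2-luciferase reporter cells (luciferase flanked by upstream and downstream ATXN2 gene portions) were treated 24 h at 37 °C with compounds at up to 57 uM. SteadyGlo luminescence gave expression; GF-AFC fluorescence gave viability.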
* hit, by the source's call; i = inactive; ? = inconclusive; / = no result given. The list is not random: actives were taken first. Their share in the collection is about 4.7%. Unless noted, calls follow the shape of the dose curve; as a rule, active = well fitted curve in the direction sought with a large enough effect; inconclusive = small, poorly fitted or top-dose-only effect, or another doubt; inactive = no such curve, though single readings can be large; an effect the other way counts as inactive or inconclusive.

SMILES	DRD3 antagonist	TGFb inhibitor	ATXN viability	DRD3 agonist	HepG2 tox	ATXN2 expr inh
CCCCCCCCCC[n+]1cccc2c3ccccc3ccc21	12	13µM*	?	1	11µM*	0.67µM*
C[C@H]1O[C@H](O[C@H]2[C@H](O)[C@@H](O)[C@@H](O[C@H]3[C@H](O)[C@@H](O)[C@H](O)O[C@@H]3CO)O[C@@H]2CO)[C@H](O)[C@@H](O)[C@@H]1N[C@H]1C=C(CO)[C@@H](O)[C@H](O)[C@H]1O	/	/	i	0	/	2%
CCOc1ccccc1CN1CCN(Cc2[nH]c3ccccc3c2C)CC1CCO (centres undefined)	-53*	-15%	i	-4	-42%	/
CCC(=O)NCCCCCCNC(=O)CC	-9	6%	i	12	3%	9%
CC(C)(C)c1nc(CN2CCCCC2)cc(CN2CCCCC2)c1O	-72*	-9%	i	2	-21%	3%
CCCC1=NN(c2ccc([N+](=O)[O-])cc2)C(=O)/C1=C/N(C)C	-15	-2%	i	5	-4%	26%
CC(=O)c1cccc(NC(=O)C2CCCN(C(=O)c3cnn(-c4ccccc4)c3-n3cccc3)C2)c1 (centres undefined)	/	-25%	i	2	-28%	-11%
CCOC(=O)c1c(S(=O)(=O)N2CCCC(C(=O)N3CCN(c4ccccc4)CC3)C2)c(C)n(C)c1C (centres undefined)	/	-30%	i	2	-1%	1%
COCC(C)Nc1ncnc2c1cnn2-c1ccc(C)c(C)c1 (centres undefined)	/	27%	?	10	1%	54%
CCCCCCNC(=O)O[C@H]1Cn2c(=O)ccc(=O)n2[C@@H]2CN(S(=O)(=O)c3ccc(C)cc3)C[C@]12O	-17	?	20µM*	-7	-108%	14µM*
CC(C)(C)CC(C)(C)NCC(O)COc1ccc2c(c1)CCC2 (centres undefined)	-63*	?	?	3	-96%	?
COc1ccccc1CNc1ncc(-c2ccc(F)cc2)n1C	-16	-4%	i	-13	-28%	-18%
O=C(N[C@@H]1CCC(=O)N(CC[C@H](Sc2ccccc2)c2ccccc2)CC1)OCc1ccccc1	-92*	?	?	-49	-10%	?
CCC(NC(=O)Nc1nnc(C(F)(F)F)s1)(C(F)(F)F)C(F)(F)F	-5	?	/	7	-40%	8.9µM*
CC(/C=C1\SC(=O)N(CCCC(=O)O)C1=O)=C\c1ccccc1	-2	?	i	-1	-7%	1.3µM*
Cc1cc(C(=O)OCC(=O)NC(=O)C2CCCCC2)ccc1[N+](=O)[O-]	/	-2%	/	/	4%	/
COc1ccc(N=c2nc(-c3ccc(C)cc3)n(-c3ccccc3)s2)cc1	/	3.2µM*	/	/	-62%	/
CCCCN(CC)CCCNC(=O)c1c(C)oc2ncnc(N3CCOCC3)c12	/	0%	/	60*	-3%	/
COc1cccc(NC(=O)/C(C#N)=C\c2cn(Cc3ccc(Cl)cc3)c3ccccc23)c1	/	11µM*	i	-12	-11%	7%
CCCCc1ccc(NS(=O)(=O)c2ccc(N3CCCCS3(=O)=O)cc2)cc1	/	?	?	-4	-63%	-16%
COc1ccccc1NC(=O)C1=C(C)Nc2nc(SCc3ccccc3C)nn2C1CC(C)C (centres undefined)	/	21%	i	4	5%	5%
COC(=O)C(CC(C)C)NS(=O)(=O)c1ccccc1Br (centres undefined)	/	?	/	/	-25%	/
CN(C)c1ccc(N=Nc2ccc(C(=O)O)cc2)cc1	?	5%	?	-4	-2%	-42%
COc1cc2ccccc2cc1C(=O)OCC(=O)Nc1ccc(Br)cc1	/	-1%	/	/	-6%	/
CC1=NN(c2nc3ccccc3[nH]2)C(=O)/C1=C/N(C)C	3	8%	i	3	1.6µM*	?
SMILES	DRD3 antagonist	TGFb inhibitor	ATXN viability	DRD3 agonist	HepG2 tox	ATXN2 expr inh
CCOC(=O)C1CCCN(CCC(C)c2ccccc2)C1 (centres undefined)	-61*	-10%	i	-28	9%	-2%
O=C(N/N=C/c1ccco1)c1cc([N+](=O)[O-])cc([N+](=O)[O-])c1	3	?	i	4	0%	-9%
CCN(CC)CCNC(=S)Nc1ccc(Cl)cc1	-51*	-4%	i	-11	-36%	-5%
Cc1ccccc1Nc1nc(N)c2ccccc2n1	-8	-9%	i	0	11µM*	-2%
CC(C)c1ccc(-c2csc3ncnc(N4CCN(C)CC4)c23)cc1	-72*	-30%	i	-34	-44%	-6%
COc1ccc(CNc2oc(-c3ccc(COc4ccc(OC)cc4)o3)nc2C#N)cc1	/	-22%	i	-3	-12%	-19%
C[N+](C)(C)c1ccc(/C=C/c2ccnc3ccccc23)cc1	/	?	/	/	2%	/
Cc1nc2ccccc2c2oc(C(=O)NCc3ccccn3)cc12	21	12%	i	2	-8%	-13%
COc1ccc(CN2CCCC(n3cc(C(=O)NC4CCCC4)nn3)C2)c(O)c1 (centres undefined)	/	/	i	/	/	/
CO[C@H]1CC[C@@]2(C)[C@@H](CC[C@@H]3[C@@H]2CC[C@@]2(C)[C@H]3C[C@H](C(=O)O)O[C@]23CCCO3)C1	6	2%	i	-16	16µM*	-5%
COc1ccc(F)cc1C(=O)C1CCCN(Cc2cn(C)c3ccccc23)C1 (centres undefined)	-92*	?	?	-8	-25%	?
CCOC(=O)c1c(C)[nH]c(C(=O)OC/C(O)=C(\C#N)c2nc3ccccc3[nH]2)c1C	-52*	-15%	?	-1	-75%	-9%
CNc1ncnc2c1ncn2[C@H]1CN(Cc2cccc3ccccc23)C[C@@H](CO)O1	25	-2%	i	111*	-45%	6%
CCOC(=O)C1=C(C)N=C2c3ccccc3C(=O)C2C1c1ccc(Cl)cc1 (centres undefined)	?	?	i	-19	-63%	-11%
Cc1ccc(NC(=O)c2ccccc2NS(=O)(=O)c2ccc(Cl)s2)cc1	20	?	i	11	-69%	?
COc1ccc(OCC(O)CNC2CCCC2)cc1 (centres undefined)	-11	?	i	-16	-21%	-16%
CN1CCN(C(=O)c2cccc3c(-c4ccc(F)c(F)c4)coc23)CC1	-100*	29%	i	-12	-27%	1%
